Shown are actives, neighbours in structure and some others; about 5.9% of the full set was active somewhere.
KB-3-1 tox = KB-3-1 parental cell cytotoxicity; AID 1347075; KB-3-1 viability, CellTiter-Glo ATP luminescence, 72 h; hit rate 1.4% among 400,000; Potency, µM (highest dose often 46.1 µM), hits mostly cytotoxic; note: % is set by controls: 0 for no effect and ±100 for the full control effect; nearly all actives have a fitted effect of over 60% in size
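Cells are dispensed, compounds pinned in, plates held at 37 °C for 72 h, then CellTiter-Glo is added and luminescence read after 10 minutes. Cell line: parental KB-3-1 in phenol-red-free DMEM, 10% FBS.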
ATXN2 expr inh = inhibitors of ATXN2 expression | AID 1745845 | HEK-293 ATXN2-luciferase reporter, luminescence, 24 h | hit rate 0.72% among 360,000 | Potency, µM (top dose mostly 57 µM), for the others: at the highest dose activity change, negative = inhibition, most hits filed as inhibitors; note: % is set by controls: 0 for no effect and ±100 for the full control effect; nearly all actives have a fitted effect of over 55% in size
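qHTS (up to 57 uM final) was run with 24 h compound exposure of reporter cells at 37 °C. Each well was multiplexed: SteadyGlo luminescence measured ATXN2-luciferase expression after a fluorogenic Gly-Phe-AFC viability readout (25 uM final).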
KB-V1 cytotox = kills drug-selected multidrug resistant KB-V1 cells; KB-V1 MDR cells viability, CellTiter-Glo, 72 h; Potency, µM (top dose mostly 46.1 µM), actives largely listed as cytotoxic; hit rate 3.4% among 400,000; AID 1347076; note: % is set by controls: 0 for no effect and ±100 for the full control effect; nearly all actives have a fitted effect of over 60% in size
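KB-V1 MDR subline cells in DMEM (phenol-red free, 10% FBS) exposed to compounds in qHTS concentration series for 72 h at 37 degrees C. Viability read by CellTiter-Glo luminescence; concentration-effect curves fitted after normalization and correction.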
ATXN viability = viability counter-screen for ATXN expression inhibitors | S2 cells (HEK-293 line with an ATXN2-luciferase reporter) viability, CellTiter-Fluor protease fluorescence, 24 h | Potency, µM (top dose mostly 56.7 µM), most hits filed as cytotoxic | hit rate 0.49% among 400,000; note: nearly all actives have a fitted effect of over 40% in size
TGFb SMAD3 inh = blocks TGF-b signaling; HepG2 CAGA-GFP TGF-b/SMAD3 reporter, GFP fluorescence, 18 h; TGF-beta stimulated, 500 pg/mL final; Potency, µM (series often up to 46.1 µM), for the others: top-dose activity, negative = inhibition, actives largely listed as inhibitors; hit rate 1.2% among 410,000; note: % is set by controls: 0 for no effect and ±100 for the full control effect; nearly all actives have a fitted effect of over 65% in size
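HEPG2 CAGA-GFP cells (1000/well, DMEM with 1% FBS) were pre-incubated 2 h at 37 degrees C, given compound by pin tool, then stimulated with TGF-beta at 500 pg/mL final for 18 h before per-cell GFP fluorescence imaging.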
HepG2 tox = kills HepG2 cells in TGF-b inhibitor counter-screen; HepG2 CAGA-GFP viability, ATP luminescence, 18 h; Potency, µM (doses to about 46.1 µM), inactives show top-dose activity change, negative = cytotoxicity, actives largely listed as cytotoxic; hit rate 0.76% among 410,000
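CellTiter-Glo luminescence gave cytotoxicity after 18 hours at 37 degrees C. The cells were HepG2 CAGA-GFP in 1% FBS DMEM, stimulated with 500 pg/mL TGF-beta after compound addition. %Activity was normalised to no-cell wells (complete cell-killing) and DMSO (no toxicity), and curves were fitted and classified.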
An asterisk follows results filed as active. Calls come from the whole dose curve; as a rule, active = well fitted curve in the direction sought with a large enough effect; inconclusive = small, poorly fitted or top-dose-only effect, or another doubt; inactive = no such curve, though single readings can be large; an effect the other way counts as inactive or inconclusive. Potency is the fitted concentration of half-maximal effect.

For O=C(Cc1ccc([N+](=O)[O-])cc1)NCC1CCCO1 (stereo not given) the results were KB-3-1 tox inactive, ATXN2 expr inh -13%, KB-V1 cytotox inactive, ATXN viability inactive, TGFb SMAD3 inh 9% and HepG2 tox 4%.
`CCOC(=O)c1sc(NC(=O)c2ccncc2)c(C#N)c1C` gave KB-3-1 tox 4.1µM*, ATXN2 expr inh -1%, KB-V1 cytotox 2.6µM*, ATXN viability inconclusive, TGFb SMAD3 inh inconclusive and HepG2 tox -33%.
For Cc1ccc(-n2nc(CO)c(C(=O)NCCC(C)C)n2)cc1C the results were TGFb SMAD3 inh inconclusive and HepG2 tox -24%.
Screening COc1ccc(-c2cccc([C@H]3[C@@H]4C=CCC[C@@]4(C)C(=O)N3Cc3ccccc3)c2)cc1 returned KB-3-1 tox inconclusive, ATXN2 expr inh inconclusive, KB-V1 cytotox inconclusive, ATXN viability inactive, TGFb SMAD3 inh inconclusive and HepG2 tox -16%.
For CSc1nnc(CNS(=O)(=O)c2ccc(F)cc2F)n1-c1ccccc1C the results were ATXN viability inactive.
CCOC(=O)c1ccc(NC(=O)c2c(-c3c(F)cccc3Cl)noc2C)cc1 was read as KB-3-1 tox inconclusive, ATXN2 expr inh -4%, KB-V1 cytotox inactive, ATXN viability inactive, TGFb SMAD3 inh 20% and HepG2 tox -9%.
`CCOc1ccc2c(c1)-c1c(ssc1=S)C(C)(C)N2C(=O)CSC1=NCCS1` gave KB-3-1 tox inactive, ATXN2 expr inh -10%, KB-V1 cytotox 8.2µM*, ATXN viability inactive, TGFb SMAD3 inh -7% and HepG2 tox 6%.
COc1cccc(NC(=O)C2CCCN2S(=O)(=O)c2ccc3nc(-c4ccccc4)[nH]c3c2)c1 (stereo not given) was read as KB-3-1 tox inconclusive, ATXN2 expr inh inconclusive, KB-V1 cytotox inconclusive, ATXN viability inconclusive, TGFb SMAD3 inh inconclusive and HepG2 tox -20%.
`CCOC(=O)c1cccc(S(=O)(=O)N(CCO)Cc2cc3cc(OC)ccc3[nH]c2=O)c1` gave KB-3-1 tox inactive, ATXN2 expr inh 0%, KB-V1 cytotox inconclusive, ATXN viability inactive, TGFb SMAD3 inh -21% and HepG2 tox -9%.
Cc1ccccc1Nc1nnc(-c2ccc(C)c(S(=O)(=O)NCC3CCCO3)c2)c2ccccc12 (stereo not given) was read as KB-3-1 tox inactive, ATXN2 expr inh inconclusive, KB-V1 cytotox inactive, ATXN viability inconclusive, TGFb SMAD3 inh -19% and HepG2 tox -14%.
`CCCC(=O)Nc1ccc2c(c1)nc(CN1CCN(C(=O)OCC)CC1)n2CC` gave KB-3-1 tox 3.3µM*, ATXN2 expr inh 2%, KB-V1 cytotox inactive, ATXN viability inactive, TGFb SMAD3 inh -4% and HepG2 tox -7%.
`CO/N=C/C(=N\Nc1ccc(C)cc1)C(=O)c1ccc(OC)cc1` gave KB-3-1 tox 5.2µM*, ATXN2 expr inh -25%, KB-V1 cytotox 4.6µM*, ATXN viability inconclusive, TGFb SMAD3 inh -3% and HepG2 tox 16%.
For CCCCCCCCCCCC[n+]1ccc(C)c2ccccc21 the results were KB-3-1 tox 4.1µM*, KB-V1 cytotox inactive, TGFb SMAD3 inh inconclusive and HepG2 tox -30%.
Screening CC(C)Cc1nc2cc(NS(=O)(=O)N(C)C)cc(C(=O)N3CC4(C)CC3CC(C)(C)C4)c2n1C (stereo not given) returned ATXN viability inactive.
For CC(C)(C)CC(C)(C)NC(=S)NC1CCN(Cc2ccccc2)CC1 the results were KB-3-1 tox inconclusive, ATXN2 expr inh inconclusive, KB-V1 cytotox 5.2µM*, ATXN viability inconclusive, TGFb SMAD3 inh inconclusive and HepG2 tox -46%.
CO[C@H]1[C@H](NC(=O)c2ccsc2)c2ccccc2C12CCN(Cc1c(O)ccc3ccccc13)CC2 was read as ATXN viability inactive.

Screening results from PubChem BioAssay.
